Assay results from the supplement of paper PMC7695840.
Counter-ions that a name gives are not always drawn.

Experiments:
[1] = test system: Staphylococcus aureus MW2 delta-mecA (mecA-); assay: normalized GFP fluorescence (growth of mecA- strain) (fraction of control range); higher = more growth of mecA- strain; conditions: compound concentration: 150 uM; cefoxitin: subinhibitory; fluorescent label: GFP
Procedure, shortened: (§1)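 In 1536-well plates holding 150 μM compound (1.5% DMSO), a 1:1 mix of pre-induced S. aureus MW2 cells was added at 5 µL/well, in one replicate. One strain carried the gene and DsRed, the other lacked the gene and carried GFP, and the LB held a subinhibitory antibiotic dose chosen daily. Plates stood unshaken for 20 h at 37 °C, 90% humidity, before DsRed (540/590) and GFP (485/520) readings, which were scaled per plate to single-strain control medians, with plates high in untreated ratio and rows above DsRed/GFP 10 dropped.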

[2] = test system: Staphylococcus aureus MW2 (mecA+); assay: normalized DsRed fluorescence (growth of mecA+ strain) (fraction of control range); higher = more growth of mecA+ strain; conditions: compound concentration: 150 uM; cefoxitin: subinhibitory; fluorescent label: DsRed
Procedure, shortened: as §1

SMILES | normalized GFP fluorescence [1] | normalized DsRed fluorescence [2]
CCCC(C)(COC(N)=O)COC(=O)NC(C)C (centres undefined) | 0.54 | 1.05
CCCC(C)C1(CC)C(=O)NC(=S)NC1=O (centres undefined) | 0.288 | 0.518
C#C[C@]1(O)C=C[C@H]2[C@@H]3CCC4=CC(=O)CC[C@@H]4[C@H]3CC[C@@]21CC [Gestodene] | 0.342 | 0.279
CN(C)C(=O)Oc1ccc[n+](C)c1 | 0.22 | 0.58
CC[C@@H](c1cccc(O)c1)[C@@H](C)CN(C)C | 0.313 | 0.724
CC1(C)C(C=C(Cl)Cl)C1C(=O)OCc1cccc(Oc2ccccc2)c1 (centres undefined) | 0.134 | 0.704
COP(=O)(OC)C(O)C(Cl)(Cl)Cl (centres undefined) | 0.2 | 0.658
NCC(CC(=O)O)c1ccc(Cl)cc1 (centres undefined) | 0.683 | 0.941
CN1C(=O)C(O)N=C(c2ccccc2)c2cc(Cl)ccc21 (centres undefined) | 0.205 | 0.691
C[N+]1([O-])[C@@H]2CC[C@H]1C[C@@H](OC(=O)C(CO)c1ccccc1)C2 (some centres undefined) | 0.483 | 1.24
O=P1(NCCCl)OCCCN1CCCl (centres undefined) | 0.399 | 0.711
CCN(C(C)=O)c1cccc(-c2ccnc3c(C#N)cnn23)c1 | 0.782 | 0.598
COc1ccc2c(c1)[C@]13CCCC[C@@H]1[C@H](C2)N(C)CC3 | 0.241 | 1.04
CCOC(=O)c1cncn1C(C)c1ccccc1 (centres undefined) | 0.248 | 0.732
CN1C(=O)CCS(=O)(=O)C1c1ccc(Cl)cc1 (centres undefined) | 0.212 | 0.676
COc1ccc(C(CN(C)C)C2(O)CCCCC2)cc1 (centres undefined) | 0.6 | 0.623
CN1[C@@H]2CC[C@H]1C[C@@H](OC(=O)[C@H](CO)c1ccccc1)C2 | 0.693 | 0.664
O=C1CN=C(c2ccccc2Cl)c2cc([N+](=O)[O-])ccc2N1 | 0.145 | 1.02
COc1ccc(OC)c(C(O)C(C)N)c1 (centres undefined) | 0.864 | 0.526

SMILES | normalized GFP fluorescence [1] | normalized DsRed fluorescence [2]
O=c1n(Cl)c(=O)n(Cl)c(=O)n1Cl | 0.337 | 0.35
CO[C@]12C[C@@H](COC(=O)c3cncc(Br)c3)CN(C)[C@@H]1Cc1cn(C)c3cccc2c13 | 0.411 | 0.751
CC(=O)O[C@H]1C[C@@H]2CC[C@@H]3[C@H](CC[C@@]4(C)[C@H]3C[C@H]([N+]3(C)CCCCC3)[C@@H]4OC(C)=O)[C@@]2(C)C[C@@H]1[N+]1(C)CCCCC1 [Pancuronium (Pavulon)] | 0.324 | 0.578
O=[N+]([O-])O[C@H]1CO[C@H]2[C@@H]1OC[C@H]2O[N+](=O)[O-] | 0.915 | 0.65
O=c1[nH]c2ccccc2n1CCCN1CCC(n2c(=O)[nH]c3cc(Cl)ccc32)CC1 [Domperidone (Motilium)] | 0.0985 | 0.927
NC(=O)C[S+]([O-])C(c1ccccc1)c1ccccc1 (centres undefined) | 0.716 | 0.558
CCC1(c2cccc(O)c2)CCCCN(C)C1 (centres undefined) [Meptazinol HCl] | 0.168 | 0.815
CCC(=O)O[C@H]1CC[C@H]2[C@@H]3CCC4=CC(=O)CC[C@]4(C)[C@H]3CC[C@]12C | 0.154 | 0.364
COc1cc2c(c(OC)c1OC)-c1ccc(OC)c(=O)cc1[C@@H](NC(C)=O)CC2 | 0.0184 | 0.897
CC(O)CN1CCN(CC(=O)[O-])CCN(CC(=O)[O-])CCN(CC(=O)[O-])CC1.[Gd+3] (centres undefined) | 0.58 | 0.515
CN1[C@@H]2C[C@@H](OC(=O)[C@H](CO)c3ccccc3)C[C@H]1[C@@H]1O[C@@H]12 | 0.83 | 0.7
CCC1(c2ccc(N)cc2)CCC(=O)NC1=O (centres undefined) | 0.425 | 0.946
CN1C[C@H](C(=O)N[C@]2(C)O[C@@]3(O)[C@@H]4CCCN4C(=O)[C@H](Cc4ccccc4)N3C2=O)C=C2c3cccc4[nH]cc(c34)C[C@H]21 | 0.435 | 1.11
CN1C[C@H](C(=O)N[C@]2(C)O[C@@]3(O)[C@@H]4CCCN4C(=O)[C@H](Cc4ccccc4)N3C2=O)C[C@@H]2c3cccc4[nH]cc(c34)C[C@H]21 | 0.246 | 0.753
O=C1CC[C@@]2(O)[C@H]3Cc4ccc(O)c5c4[C@@]2(CCN3CC2CC2)[C@H]1O5 | 0.283 | 0.86
CC[C@H]1CN2CCc3cc(OC)c(OC)cc3[C@@H]2C[C@@H]1C[C@H]1NCCc2cc(OC)c(OC)cc21 | 0.439 | 0.948
CNC(C)(C)Cc1ccccc1 | 0.75 | 0.831
Cc1c(N)nc(C(CC(N)=O)NCC(N)C(N)=O)nc1C(=O)NC(C(=O)NC(C)C(O)C(C)C(=O)NC(C(=O)NCCc1nc(-c2nc(C(=O)NCCC[S+](C)C)cs2)cs1)C(C)O)C(O[C@@H]1O[C@@H](CO)[C@@H](O)[C@H](O)[C@@H]1O[C@H]1O[C@H](CO)[C@@H](O)[C@H](OC(N)=O)[C@@H]1O)c1cnc[nH]1 (some centres undefined) | 0.114 | 0.862
